CYP2C9 inhib: human CYP2C9 inhibition; inhibition, % at 5 µM; CYP2C9 Supersomes, luciferin-H conversion, luminescence; AID 777; 20% of 96,000 active;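 active = blocking of liver enzyme CYP2C9 beyond about 50% at 5 µM, limit read from the data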
Target sequence (P11712 whole entry, looked up): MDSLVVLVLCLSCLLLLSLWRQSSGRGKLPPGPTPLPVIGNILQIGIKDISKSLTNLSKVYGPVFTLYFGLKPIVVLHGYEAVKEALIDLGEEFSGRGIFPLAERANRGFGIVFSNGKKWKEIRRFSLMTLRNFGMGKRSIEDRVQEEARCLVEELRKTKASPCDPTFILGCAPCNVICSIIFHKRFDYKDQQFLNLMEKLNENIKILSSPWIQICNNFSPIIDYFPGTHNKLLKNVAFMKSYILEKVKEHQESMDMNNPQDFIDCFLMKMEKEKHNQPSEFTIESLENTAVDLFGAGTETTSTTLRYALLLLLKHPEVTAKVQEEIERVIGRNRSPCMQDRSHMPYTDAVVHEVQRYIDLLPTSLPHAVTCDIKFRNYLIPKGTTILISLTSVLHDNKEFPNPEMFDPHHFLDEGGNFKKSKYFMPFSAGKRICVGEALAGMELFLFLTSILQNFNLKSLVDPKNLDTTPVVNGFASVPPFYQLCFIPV
CYP2C19 act: cytochrome P450 2C19 (human) activation; P33261; recombinant CYP2C19, luciferin-H EGE luminescence; hits give high values; 0 = fully inhibited enzyme, 1 = untreated enzyme; activation factor at 5 µM; 96,000 tested, under 10 active;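 active = activation factor of at least 2 at 5 µM in the primary screen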
CYP2C19 inh: inhibitors of human CYP2C19. 21% of 96,000 active. AID 778. inhibition, % at 5 µM. CYP2C19 Supersomes, luciferin-H EGE luminescence, 30 min;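 active = CYP2C19 inhibition above a set limit at 5 µM in the primary screen, cut at about 50% in these data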
CYP2C9 act: increases human cytochrome P450 2C9 activity. recombinant CYP2C9, luciferin-H conversion, luminescence; hits give high values; factor 1 = untreated enzyme, 0 = blocked. activation factor at 5 µM. 1.4% of 96,000 active;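 active = activation factor of 2 or more for CYP2C9 at a 5 µM dose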
D1 mod: allosteric modulators of human D1 dopamine receptor. P21728. HEK293 D1, CRE-luciferase, dopamine EC30 potentiation; actives deviate in either direction. B-score at 10 µM. 5.9% of 58,000 active. AID 641;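 active = luminescence count or its row- and column-corrected plate score outside the 99.7% band of the plate's sample wells, on either side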
hDAT+cocaine: human DAT dopamine uptake with cocaine, either direction; Q01959; LLC-PK1 hDAT cells, [14C]-dopamine uptake with cocaine IC80; actives deviate in either direction; B-score at 10 µM; 1.3% of 110,000 active;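 active = Z score or B-score, a plate-position-corrected score, falls beyond the plate's 99.7% confidence bounds, in either direction; inactive = both scores lie inside the 99.7% bounds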
D1 mod confirm: confirmation of human D1 dopamine receptor allosteric modulators | shares compounds with D1 mod | HEK293 D1 CRE-luciferase, dopamine EC30 potentiation; hits give high values | luminescence at 10 µM | 88% of 2,200 active;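 active = luminescence in either of two replicates above the same-plate mean plus 3 SD of the low-dose dopamine control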
D1 no dopamine: activates D1 CRE-luciferase signal without dopamine present; shares compounds with D1 mod; HEK293 D1 CRE-luciferase, luminescence, no dopamine; hits give high values; luminescence at 10 µM; 0.8% of 1,900 active; AID 646; in the data active = luminescence above about 3900
Isoprot counter: alters isoproterenol CRE-luciferase response in HEK293 cells; HEK293 D1 CRE-luciferase, isoproterenol EC30 counter-screen; calls only at 10 µM; shares compounds with D1 mod; 63% of 2,200 active;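 active = luminescence in either replicate above plate mean of wells with a partly effective reference agonist dose plus 3 SD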;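 note: isoproterenol raises cAMP through native beta-adrenoceptor Gs so signal bypasses D1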
A number is an active result; 0 = inactive; - = no result shown; + = active, no number. This is a sample that favours compounds with a hit; in the whole collection about 28% have one here.

SMILES	CYP2C9 inhib	CYP2C19 act	CYP2C19 inh	CYP2C9 act	D1 mod	hDAT+cocaine	D1 mod confirm	D1 no dopamine	Isoprot counter
CCCCCCn1c(SCCCC)nc2c1c(=O)[nH]c(=O)n2C	0	0	0	0	10.9	0	26000	0	+
CCOc1cc(C2CC(=O)NC(SCC)=C2C#N)ccc1O (stereo unspecified)	0	0	0	0	4.52	0	6316	0	0
Cc1c(C#N)c2ccccc2n1CC(=O)NCC1CCCO1 (stereo unspecified)	0	0	0	0	3.8	0	0	0	0
Cc1nc(N2CCOCC2)c2cc(-c3ccccc3)sc2n1	0	0	0	0	7.9	0	14040	0	+
Cc1cc(Oc2ccccc2)nc(-c2ccccc2)n1	0	0	0	0	2.7	0	6804	0	+
Nc1nc(SCC(=O)OCc2ccccc2)[nH]c(=O)c1NC(=O)c1ccco1	0	0	0	0	3.19	0	6284	0	0
COc1cc2[nH]c3c(c2cc1OC)CCN1CCCC[C@@H]31	-	-	-	-	-	0	-	-	-
CN(Cc1ccccc1)c1nc2c(c(=O)[nH]c(=O)n2C)n1Cc1ccccc1	0	0	0	0	23.1	0	19372	0	+
COc1ccc(CN2[C@@H](CC(C)=O)c3cc(C(F)(F)F)ccc3S2(=O)=O)cc1	-	-	-	-	-	0	-	-	-
CCOc1ccccc1OCC(=O)NN1Cc2ccccc2C1=N	0	0	0	0	-	0	-	-	-
Cc1nc2nc(Cc3ccccc3)[nH]n2c(=O)c1Cc1ccccc1	0	0	0	0	0	0	-	-	-
O=S(=O)(c1ccccc1C(F)(F)F)N1CCOCC1	0	0	0	0	4.9	0	0	0	0
CCOC(=O)c1sc(NC(=S)NC(=O)c2ccccc2Cl)c(C(=O)OCC)c1C	0	0	0	0	-	0	-	-	-
CC(C)[C@@H]1NC(=O)c2cc([N+](=O)[O-])cc(F)c2NCCC[C@@H](C(N)=O)NC(=O)[C@H](CO)NC1=O	-	-	-	-	-	0	-	-	-
COc1ccc(-c2coc3cc(O)ccc3c2=O)cc1OC	0	0	0	2.1	4.6	0	9756	0	0
CC(C(=O)NCC1CCCO1)n1cccc1C(=O)c1ccccc1 (stereo unspecified)	0	0	0	0	0	0	-	-	-
O=S(=O)(Nc1ccc(-c2nc3cccnc3s2)cc1)c1cccs1	83	0	0	0	8.5	0	19148	0	+
O=C(CC(c1ccccc1)c1cc(Cl)ccc1O)N1CCOCC1 (stereo unspecified)	0	0	0	0	0	0	-	-	-
CC1(C)C(c2ccccc2)=NC(c2ccc(F)cc2)N1O (stereo unspecified)	0	0	0	0	0	0	-	-	-
O=C(COc1cccc(C(F)(F)F)c1)Nc1ccc(S(=O)(=O)N2CCCC2)cc1	0	0	0	0	0	0	-	-	-
CC(C#N)Sc1ncnc2sc3c(c12)CCC3 (stereo unspecified)	0	0	0	0	6.3	0	21012	0	+
CCNc1sc(C(=O)c2cccs2)c(N)c1C#N	0	0	0	0	18	0	22348	0	+
Cc1ccc(CNC(=O)c2oc3ccc(S(=O)(=O)N4CCOCC4)cc3c2C)cc1	0	0	0	0	-	0	-	-	-
CCOC(=O)Cn1c(=O)c2c(nc(Br)n2Cc2ccccc2Cl)n(C)c1=O	-	-	-	-	-	0	-	-	-
Cc1ccc2c(c1)N(C(=O)CSc1nncn1C)C(C)(C)c1ssc(=S)c1-2	0	0	66.9	0	2.82	0	6228	-	+
SMILES	CYP2C9 inhib	CYP2C19 act	CYP2C19 inh	CYP2C9 act	D1 mod	hDAT+cocaine	D1 mod confirm	D1 no dopamine	Isoprot counter
CC1=Nc2cccc3cccc(c23)N1	0	0	0	0	-	0	-	-	-
Cc1ccc(-c2nn(C)c(=O)c3ccccc23)cc1S(=O)(=O)NCCO	0	0	0	0	4.1	0	6200	0	0
COC(=O)CSc1nnc(-c2cccs2)n1-c1ccc(Cl)cc1	0	0	81	0	2.8	0	9056	-	+
C=CCNc1nc(N)c(C(=O)c2ccc3c(c2)OCO3)s1	0	0	89.7	0	18.5	0	14852	0	+
CC(C)Sc1oc(-c2ccco2)nc1S(=O)(=O)c1ccccc1	-	-	-	-	6.47	0	19332	0	+
Cc1cc2ncn(CCOc3ccccc3)c2cc1C	0	0	0	0	-	-	-	-	-
COc1ccc(CC(C(=O)Nc2cc(C)ccc2C)/C(N)=N/O)cc1 (stereo unspecified)	0	0	0	0	0	0	-	-	-
Cc1cc(C)cc(OC(=O)CCN2C(=O)c3ccccc3C2=O)c1	-	-	-	-	-	0	-	-	-
COCCn1c(N)c(S(=O)(=O)c2cccs2)c2nc3ccccc3nc21	0	0	0	0	0	0	-	-	-
COc1ccc(-c2nnc3sc(C4CCCCC4)nn23)cc1OC	0	0	0	0	15	0	20172	-	+
CCN1CCN(C(c2cccs2)C(C)NS(=O)(=O)c2ccccc2)CC1 (stereo unspecified)	-	-	-	-	-	0	-	-	-
Cc1ccc(SCCNC(=O)C(CO)(CO)CO)cc1	0	0	0	0	0	0	-	-	-
Cc1ccnc(Sc2ncccc2[N+](=O)[O-])n1	0	0	0	0	-	0	-	-	-
Cn1c(SCC(N)=O)nnc1C1CCN(C(=O)NCc2ccccc2)CC1	0	0	0	0	0	0	-	-	-
CN1C(=O)N(C)C2(c3ccccc3)N(C)C(=O)NC12c1ccccc1 (stereo unspecified)	0	0	0	0	0	0	-	-	-
COCCNC(=O)c1onc(CSc2ccccc2C)c1C(=O)O	0	0	0	0	-	0	-	-	-
Cc1ccc(S(=O)(=O)N2CCC(C(=O)O)CC2)cc1C(=O)O	0	0	0	0	0	0	-	-	-
COC(=O)C1CCN(C(=O)COC(=O)CC(NC(N)=O)c2ccc(Cl)cc2)CC1 (stereo unspecified)	0	0	0	0	0	0	-	-	-
O=C1CSc2ccccc2N1Cc1ccccc1F	0	0	0	0	3.51	0	6672	0	0
COc1ccc(C(=O)CSc2nc(SC)ns2)cc1OC	0	0	62.0	0	8.38	0	17700	0	+
Cc1cc(-c2ccc(Cl)cc2)c(C#N)c(N)n1	0	0	0	0	-	0	-	-	-
CCCCn1c(NC(C)CC)nc2c1c(=O)[nH]c(=O)n2C (stereo unspecified)	53.3	0	0	0	11	0	21532	0	+
CC(C)CNS(=O)(=O)c1ccc(OCC(=O)NCC2CCCO2)c(Cl)c1 (stereo unspecified)	-	-	-	-	-	0	-	-	-

Bioassay records: PubChem BioAssay, several laboratories
